# Source: PubChem BioAssay (Tox21)
# Several values for one entry are separate records, joined by “and”; a condition that tells them apart may be missing. Equal entries are not always repeated. Results filed as inconclusive are left out. Entries that show only a call come without a potency. Some structures have more than one record in an assay (separate samples or runs), and their calls can disagree. Activity calls are given as the source filed them. Unless noted, the call rests on the fitted dose curve; in most records, active means well fitted curve in the direction sought with a large enough effect in the repeat runs; inconclusive means weak or mixed curves; inactive means no such curve, though single readings can be large; an effect the other way counts as inactive or inconclusive.
# Assays:
# [1] = qHTS assay to identify small molecule antagonists of the estrogen receptor alpha (ER-alpha) signaling pathway using the BG1 cell line in the presence of 0.1 nM 17-beta-estradiol - cell viability counter screen (AID 1259241); further: nearly all actives have a fitted effect of over 40% in size; further: potency means the concentration at half of the fitted maximal effect
# Summary of the method: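 VM7Luc4E2 cells (endogenous ER-alpha, 4×ERE-luciferase), hormone-starved 5 days in charcoal-stripped FBS, were treated with compounds plus 0.1 nM 17beta-estradiol for 22 hr at 37C; viability read in same wells as CellTiter-Fluor live-cell protease fluorescence.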
# [2] = qHTS assay to identify small molecule antagonists of the androgen receptor (AR) signaling pathway using the MDA cell line in the presence of 0.5 nM R1881 - cell viability counter screen (AID 1259242); further: nearly all actives have a fitted effect of over 45% in size; further: potency means the concentration at half of the fitted maximal effect
# Summary of the method: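 Counter screen for cytotoxicity run in the same wells as the AR antagonist reporter screen: MDA-kb2 cells were treated 16 hr with test compounds and 0.5 nM R1881, then live-cell protease activity was measured by fluorescence.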
# [3] = qHTS assay to identify small molecule HDAC inhibitors (AID 1259364); further: top concentration of the series differs between compounds; nearly all actives have a fitted effect of over 45% in size
# Summary of the method: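 Luminescence from a cell-permeant luminogenic class I/II HDAC substrate reports endogenous deacetylase activity in intact HCT-116 cells treated with compounds for 2 h.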
# [4] = qHTS assay to identify small molecule HDAC inhibitors - cell viability counter screen (AID 1259365); further: series mostly up to about 92 µM; nearly all actives have a fitted effect of over 50% in size
# Summary of the method: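 Wild-type HCT-116 cells were seeded at 1,500 per well, incubated overnight at 37 C, then exposed to compounds in DMSO for 2hr. Viability was read by CellTiter-Glo luminescence after 30min at room temperature.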
# [5] = qHTS assay to identify small molecule agonists of the sonic hedgehog signaling (Shh) pathway - cell viability counter screen (AID 1259366); further: nearly all actives have a fitted effect of over 50% in size; further: potency means the concentration at half of the fitted maximal effect
# Summary of the method: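 NIH/3T3-derived 3T3 Gli1-Luc cells (stable Gli1-responsive firefly luciferase reporter) were seeded, rested 4 hr at 37 C/5% CO2, then exposed to compounds in DMSO for 24 hr; viability was read by CellTiter-Fluor fluorescence in the same wells.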
# [6] = qHTS assay to identify small molecule antagonists of the sonic hedgehog signaling (Shh) pathway - cell viability counter screen (AID 1259367); further: nearly all actives have a fitted effect of over 55% in size; further: potency means the concentration at half of the fitted maximal effect
# Summary of the method: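 Cells: 3T3 Gli1-Luc, 2,000/well, 4 hr pre-incubation. Compounds in DMSO, then conditioned medium. Incubation 24 hr, 37C, 5% CO2. CellTiter-Fluor at 23 hr, 1 hr, fluorescence.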
# [7] = qHTS assay to identify small molecule agonists of the sonic hedgehog signaling (Shh) pathway (AID 1259368; calls by dose curve; further: series mostly up to about 92 µM; nearly all actives have a fitted effect of over 15% in size)
# Summary of the method: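 3T3Gli1-Luc (NIH/3T3 clone, stable Gli1-Luc); 4 hr pre-incubation, then cpd in DMSO 24 hr, 37 C/5% CO2; luciferase reagent 30 min RT; luminescence.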
# [8] = qHTS assay to identify small molecule phospholipidosis (PLD) inducers (AID 1259344; active means well fitted curve in the direction sought with a large enough effect; an effect the other way counts as inactive or inconclusive)
# Summary of the method: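 Phospholipidosis is scored by imaging LipidTOX-stained pits in HepG2 cells exposed to compound for 24 h at 37 C; pit counts and integrated intensities per well and per cell serve as outputs.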
# [9] = biological target: Estrogen receptor (Homo sapiens) (UniProt P03372); experiment: qHTS assay to identify small molecule antagonists of the estrogen receptor alpha (ER-alpha) signaling pathway using the BG1 cell line in the presence of 0.1 nM 17-beta-estradiol (AID 1259244); further: nearly all actives have a fitted effect of over 50% in size
# Summary of the method: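 Cells: VM7Luc4E2, endogenous ER-alpha, 4x ERE-luc stable. Pre-culture 5 d, phenol red-free, charcoal-stripped FBS. Plated 24 h, compound + E2 0.1 nM final, 22 h 37C/5% CO2. Readout ONE-Glo luminescence.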
# Chain of Estrogen receptor (Homo sapiens) (P03372 whole entry, looked up): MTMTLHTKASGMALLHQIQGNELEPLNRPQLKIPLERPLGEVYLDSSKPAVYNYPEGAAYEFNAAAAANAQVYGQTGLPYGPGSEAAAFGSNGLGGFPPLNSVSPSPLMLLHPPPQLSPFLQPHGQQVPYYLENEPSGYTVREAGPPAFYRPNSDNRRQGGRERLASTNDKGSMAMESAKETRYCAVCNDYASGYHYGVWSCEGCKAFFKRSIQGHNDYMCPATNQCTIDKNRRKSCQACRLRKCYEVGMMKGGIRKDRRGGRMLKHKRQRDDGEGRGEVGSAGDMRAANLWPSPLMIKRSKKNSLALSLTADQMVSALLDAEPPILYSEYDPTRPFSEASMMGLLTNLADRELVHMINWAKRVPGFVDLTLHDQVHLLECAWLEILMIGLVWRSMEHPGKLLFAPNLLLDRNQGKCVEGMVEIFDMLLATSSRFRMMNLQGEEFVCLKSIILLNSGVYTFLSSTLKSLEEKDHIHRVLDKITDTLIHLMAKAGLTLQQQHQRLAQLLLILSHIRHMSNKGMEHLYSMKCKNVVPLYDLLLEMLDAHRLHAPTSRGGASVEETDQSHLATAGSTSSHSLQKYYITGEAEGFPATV
compound,measurement,setting,value
CC1COc2c(N3CCN(C)CC3)c(F)cc3c(=O)c(C(=O)O)cn1c23 (centres undefined),Potency,[1],inactive
same,Potency,[2],inactive
same,Potency,[3],inactive
same,Potency,[4],inactive
same,Potency,[5],inactive
same,Potency,[6],inactive
same,Potency,[7],inactive
Cc1cc(Cc2cc(C)cc(C(C)(C)C)c2O)c(O)c(C(C)(C)C)c1,Potency,[1],inactive
same,Potency,[2],30.8 µM (active)
same,Potency,[3],inactive
same,Potency,[4],inactive
same,Potency,[5],43.5 µM (active)
same,Potency,[6],61.4 µM (active)
same,Potency,[7],inactive
N[C@@H]1CONC1=O,Potency,[1],inactive
same,Potency,[2],inactive
same,Potency,[3],inactive
same,Potency,[4],inactive
same,Potency,[5],inactive
same,Potency,[6],inactive
same,Potency,[7],inactive
c1ccc2n[nH]nc2c1,Potency,[1],inactive
same,Potency,[2],inactive
same,Potency,[3],inactive
same,Potency,[4],inactive
same,Potency,[5],inactive
same,Potency,[6],inactive
same,Potency,[7],inactive
NC(Cc1ccc(Cl)cc1)C(=O)O (centres undefined),"activity change, negative = cytotoxicity",[1],0.121% [at 0.349 µM] (inactive)
same,"viability change, negative = cytotoxic",[2],4.52% [at 0.349 µM] (inactive)
same,"activity change, negative = inhibition",[3],-0.367% [at 0.349 µM] (inactive)
same,"activity change, negative = cytotoxicity",[4],1.43% [at 0.349 µM] (inactive)
same,"viability change, negative = cytotoxic",[5],0.958% [at 0.349 µM] (inactive)
same,"viability change, negative = cytotoxic",[6],2.83% [at 0.349 µM] (inactive)
same,activity change,[7],"-0.363% [at 0.349 µM, stronger effect = higher value] (inactive)"
Cc1occc(=O)c1OC(=O)C(C)C,Potency,[1],inactive
same,Potency,[2],inactive
same,Potency,[3],inactive
same,Potency,[4],inactive
same,Potency,[5],inactive
same,Potency,[6],inactive
same,Potency,[7],inactive
O=C(Cl)c1cccc(C(=O)Cl)c1,Potency,[1],inactive
same,Potency,[2],inactive
same,Potency,[3],inactive
same,Potency,[4],inactive
same,Potency,[5],inactive
same,Potency,[6],inactive
same,Potency,[7],inactive
COc1ccc(CCN2CCC(Nc3nc4ccccc4n3Cc3ccc(F)cc3)CC2)cc1,Potency,[1],49.6 µM (active)
same,Potency,[2],17.6 µM (active) and 21.1 µM (active)
same,Potency,[3],inactive
same,Potency,[4],inactive
same,Potency,[5],1.11 µM (active) and 3.76 µM (active)
same,Potency,[6],1.4 µM (active) and 11.9 µM (active)
same,Potency,[7],inactive
CC(C)(C)c1ccccc1,Potency,[1],inactive
same,Potency,[2],inactive
same,Potency,[3],inactive
same,Potency,[4],inactive
same,Potency,[5],inactive
same,Potency,[6],inactive
same,Potency,[7],inactive
COC(=O)[C@H]1[C@H]2C[C@@H]3c4[nH]c5cc(OC)ccc5c4CCN3C[C@H]2C[C@@H](OC(=O)c2cc(OC)c(OC)c(OC)c2)[C@@H]1OC,Potency,[1],inactive
same,Potency,[2],inactive
same,Potency,[3],inactive
same,Potency,[4],inactive
same,Potency,[5],inactive
same,Potency,[6],inactive
same,Potency,[7],inactive
OCCN1CCNCC1,Potency,[1],inactive
same,Potency,[2],inactive
same,Potency,[3],inactive
same,Potency,[4],inactive
same,Potency,[5],inactive
same,Potency,[6],inactive
same,Potency,[7],inactive
CC(COc1ccccc1)N(CCCl)Cc1ccccc1 (centres undefined),Potency,[1],inactive
same,Potency,[2],55 µM (active) and inactive
same,Potency,[8],inactive
same,Potency,[4],inactive
same,Potency,[6],inactive
same,Potency,[7],inactive
CCOC(=O)C(C)C(C)=O (centres undefined),Potency,[1],inactive
same,Potency,[2],inactive
same,Potency,[3],inactive
same,Potency,[4],inactive
same,Potency,[5],inactive
same,Potency,[6],inactive
same,Potency,[7],inactive
Cc1cccc([N+](=O)[O-])c1C(=O)O,Potency,[1],inactive
same,Potency,[2],inactive
same,Potency,[3],inactive
same,Potency,[4],inactive
same,Potency,[5],inactive
same,Potency,[6],inactive
same,Potency,[7],inactive
O=C1OC2(c3ccc(O)cc3Oc3cc(O)ccc32)c2ccccc21,Potency,[8],inactive
same,Potency,[3],inactive
same,Potency,[4],inactive
same,Potency,[7],inactive
CC(C)(C)c1ccc(O)c(C(C)(C)C)c1,Potency,[1],inactive
same,Potency,[2],inactive
same,Potency,[3],inactive
same,Potency,[7],inactive
CCN(CC)c1ccc2c(C)cc(=O)oc2c1,Potency,[2],inactive
same,Potency,[9],inactive
same,Potency,[4],inactive
same,Potency,[7],inactive
CC(=O)OCCOCCOCCOC(C)=O,Potency,[1],inactive
same,Potency,[2],inactive
same,Potency,[3],inactive
same,Potency,[4],inactive
same,Potency,[6],inactive
same,Potency,[7],inactive
COc1ccc(COC(C)=O)cc1,Potency,[1],inactive
same,Potency,[2],inactive
same,Potency,[4],inactive
same,Potency,[6],inactive
same,Potency,[7],inactive
O,Potency,[1],inactive
same,Potency,[2],inactive
same,Potency,[3],inactive
same,Potency,[4],inactive
same,Potency,[6],inactive
same,Potency,[7],inactive
Oc1c(Cl)cc(Cl)cc1Sc1cc(Cl)cc(Cl)c1O,Potency,[1],inactive
same,Potency,[8],inactive
same,Potency,[3],inactive
same,Potency,[4],inactive
same,Potency,[5],inactive
same,Potency,[6],27.4 µM (active) and inactive
same,Potency,[7],inactive
CC(=O)CC(=O)Nc1ccc2[nH]c(=O)[nH]c2c1,Potency,[1],inactive
same,Potency,[2],inactive
same,Potency,[4],inactive
same,Potency,[6],inactive
same,Potency,[7],inactive
Cc1ccnc2c1NC(=O)c1cccnc1N2C1CC1,Potency,[1],inactive
same,Potency,[2],inactive
same,Potency,[3],inactive
same,Potency,[4],inactive
same,Potency,[6],inactive
same,Potency,[7],inactive
